Values joined by “and” are separate entries in the source; they are usually repeats but may differ in a detail not shown here. Equal entries are not always repeated. Hit rate of the full screen: of about 86,000 compounds, about 220 (0.26%) were called active. The sample holds actives, similar compounds and a random draw of the others, so the mix is not that of the screen. Values without a mark were called inactive.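 The calls were made as follows: active = mean growth activity at or below -80% and every replicate also at or below -80%; inconclusive = mean at or below -80% but some replicate above -80%; inactive = mean growth activity above -80%.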

This assay can be described thus: C. difficile growth inhibitors, primary screen, HTS (AID 1259249).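 Also: 0% = DMSO wells and -100% = levofloxacin 16 µg/mL wells.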 The conditions noted are these: Clostridium difficile clinical isolate growth, OD600, 24 h; active compounds read low; screened at 16 µg/mL (by protocol).
On to `N[C@@H]1CC[C@H](CCn2cc(C3CC3)nn2)O[C@@H]1CO`, for which the growth activity, negative = inhibition was 5.59%.

On to `COc1ccccc1S(=O)(=O)N1C[C@@H]2N[C@H](C1)C2c1ccc(-c2cccc(C)c2)cc1` (some centres undefined), for which the growth activity, negative = inhibition was 66.4% and 49%.

Consider `COc1ccccc1NC(=O)N1C[C@H]2[C@@H](c3ccccc31)[C@H](CO)N2Cc1ccc2c(c1)OCO2`, for which the growth activity, negative = inhibition is -2.67%.

`O=C(C[C@@H]1CC[C@@H](NC(=O)c2cccnc2)[C@H](CO)O1)NCCN1CCCCC1`: the growth activity, negative = inhibition is -5.37%.

As for `CCCc1cn(CC[C@@H]2CC[C@@H](NC(=O)C3CC3)[C@H](CO)O2)nn1`, the growth activity, negative = inhibition was -2.37%.

Turning to `COCC(=O)N1CC[C@@H]2[C@@H](CO)Nc3ccc(-c4ccc(C(=O)N(C)C)cc4)cc3[C@@H]21`, the growth activity, negative = inhibition is -7.52%.

For the compound `O=C(C[C@@H]1CC[C@H](NS(=O)(=O)c2ccc(F)cc2)[C@@H](CO)O1)NCc1ccccc1F`, the growth activity, negative = inhibition is -8.59%.

In the case of `Cc1cccc(-c2ccc(C3[C@@H]4CN(C(=O)Nc5ccc(C(F)(F)F)cc5)C[C@H]3N4)cc2)c1` (some centres undefined), the growth activity, negative = inhibition was -94.2% (active) and -85.7% (active).

In the case of `COc1ccccc1CN1[C@H](CO)[C@@H](c2ccccc2)C12CN(C(=O)c1cnccn1)C2`, the growth activity, negative = inhibition is 5.54%.

For `CCNC(=O)C[C@H]1CC[C@@H]2[C@H](COc3ccc(NC(=O)Nc4cccc(Cl)c4)cc3C(=O)N2C)O1`, the growth activity, negative = inhibition was -2.43%.

Consider `O=C(N[C@@H]1CC[C@@H](CC(=O)N2CCc3ccccc3C2)O[C@H]1CO)C1CC1`, for which the growth activity, negative = inhibition was -3.47%.

Take `COc1ccc2c3c(n(C)c2c1)[C@H](CO)N(C(=O)c1ccncc1)CC31CCN(CC2CC2)CC1`: the growth activity, negative = inhibition was -4.02%.

With `CN1CCN(C(=O)C[C@H]2CC[C@H]3[C@@H](COC[C@H](O)CN3CC3CCOCC3)O2)CC1`, the growth activity, negative = inhibition was -4.46% and 6.12%.

For `O=C(Cc1ccccc1)N1CC2(C1)[C@H](c1ccccc1)[C@@H](CO)N2C(=O)c1cccnc1`, the growth activity, negative = inhibition was 1.92%.

Turning to `CC(=O)Nc1ccc2c(c1)C(=O)N(C)[C@@H]1CC[C@H](CC(=O)NCc3ccccc3)O[C@H]1CO2`, the growth activity, negative = inhibition is 6.07%.

As for `CCC(CO)Oc1cc(NC(=O)c2ccc(Cl)cc2)c2ncn(C(C)C)c2c1` (centres undefined), the growth activity, negative = inhibition is -0.177%.

In the case of `CN1CCCCN2[C@@H](CO)[C@@H](c3ccc(C4=CCCC4)cc3)[C@@H]2C1`, the growth activity, negative = inhibition is 0.437%.

`O=C(c1ccncc1)N1C[C@H]2[C@@H](c3ccccc31)[C@H](CO)N2Cc1ccc(F)cc1`: the growth activity, negative = inhibition is -10.6%.

`CC(=O)N(C)C[C@H]1[C@H](c2ccc(C3=CCCCC3)cc2)[C@H](CO)N1CC1CC1`: the growth activity, negative = inhibition is 33.9%.

Source of the values: PubChem BioAssay AID1259249 (Broad Institute, 2017).
